Measured values as given in PubChem BioAssay (NCATS).
Inconclusive results are not listed. The source made the active and inactive calls. Unless noted, calls come from the whole dose curve; as a rule, active = well fitted curve in the direction sought with a large enough effect; inconclusive = small, poorly fitted or top-dose-only effect, or another doubt; inactive = no such curve, though single readings can be large; an effect the other way counts as inactive or inconclusive.

How the values were obtained:
[1] = Cell Viability - BJ (AID 421; calls by dose curve;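 note: potency is the fitted concentration of half-maximal effect; cells exposed to compound for 40 hours at 37 °C before readout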); conditions: BJ fibroblast viability, qHTS
Method in brief: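 Quantitative HTS: ATP depletion in BJ cells after 40 hr compound exposure in complete culture medium, detected with CellTiter-Glo; AC50 from standard Hill fits.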

[2] = Cell Viability - HepG2 (AID 433; calls by dose curve;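 note: potency is the fitted concentration of half-maximal effect; potency for ATP loss meaning cytotoxicity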); conditions: qHTS
Method in brief: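 HepG2 cells, 1500 per well, treated 40 hr at 37 °C in complete medium; viability from intracellular ATP by CellTiter-Glo luminescence. Normalized to DMSO and 100 uM tamoxifen; AC50 from Hill fit of qHTS concentration-response.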

[3] = Cell Viability - Renal Proximal Tubule (AID 545); conditions: renal proximal tubule cells viability, primary cells of rat origin; activity change, negative = cytotoxicity: at 91.7 µM (top of the series); note: nearly all actives have a fitted effect of over 40% in size
Method in brief: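 Rat renal proximal tubule primary cells, 1000/well, exposed to compounds for 40 hr at 37 °C in complete medium; cellular ATP read by CellTiter-Glo luminescence. AC50 from concentration-response fitted with standard Hill equation.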

[4] = Cellular Toxicity (caspase-3) Jurkat (AID 655); conditions: Jurkat caspase-3 activation, luminescence; caspase-3 activation: at 92.2 µM (top of the series), DMSO = 0%, tamoxifen = 100%;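 note: cells exposed to compound for 16 h at 37 °C before reading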
Method in brief: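 Jurkat cells (5000/well) in complete medium exposed 16 h at 37 C; caspase-3/7 activity read by Caspase-Glo luminescence after 20 min at room temperature. Normalized to DMSO and 100 uM tamoxifen; AC50 from Hill fits.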

[5] = MultiTox-Fluor Cytotoxicity Assay - LYMP1-001 - Dead Cells (AID 946); conditions: LYMP1-001 lymphoblastoid cells, dead-cell protease fluorescence; series mostly up to 92.2 µM;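 note: 0% = DMSO and 100% = tetraoctylammonium bromide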
Method in brief: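 In this qHTS, 15 uM tetraoctylammonium bromide defined 100% and DMSO defined basal activity. Lymphoblastoid cells (LYMP1-001, 2500 per well) received compound for 16 hr at 37 C before a fluorogenic dead-cell substrate readout at 485/520 nm.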

[6] = Cell Viability - LYMP1-002 - Assay at 16 hr (AID 948); conditions: LYMP1-002 lymphoblastoid cell viability; series mostly up to 92.2 µM;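 note: 0% = DMSO alone and full effect = 92 µM tetraoctylammonium bromide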
Method in brief: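 LYMP1-002 human lymphoblastoid cells, 2500/well, were treated with compounds for 16 hr at 37 C in complete medium. Viability was read as intracellular ATP by CellTiter-Glo luminescence, and AC50 was derived from a Hill fit to concentration-response data.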

[7] = MultiTox-Fluor Cytotoxicity Assay - LYMP1-002 - Live Cells (AID 955); conditions: LYMP1-002 lymphoblastoid live-cell protease fluorescence viability; series mostly up to 46.1 µM;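 note: cells exposed to compound for 16 hours; % is set by controls: 0 for no effect and ±100 for the full control effect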
Method in brief: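 After 16 h compound exposure at 37 C, live LYMP1-002 lymphoblastoid cells (2500/well) were quantified by cleavage of cell-permeant GF-AFC substrate, read at 405/510 nm after 60 min. Concentration-response fitted with Hill equation for AC50.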

[8] = MultiTox-Fluor Cytotoxicity Assay - LYMP1-003 - Dead Cells (AID 961); conditions: LYMP1-003 lymphoblastoid cells, dead-cell protease fluorescence; series mostly up to 92.2 µM;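 note: 0% = DMSO and 100% = tetraoctylammonium bromide; nearly all actives have a fitted effect of over 70% in size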
Method in brief: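 Acute toxicity is scored as increased dead-cell protease activity in human lymphoblastoid LYMP1-003 cells after 16 h compound exposure in complete culture medium. Activity is normalized to DMSO basal and 15 uM tetraoctylammonium bromide as full response.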

[9] = Cell Viability - LYMP2-004 (AID 966); conditions: LYMP2-004 lymphoblastoid cell viability, qHTS; series mostly up to 92.2 µM;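 note: plate controls were DMSO only for no effect and tetraoctylammonium bromide control for full effect; nearly all actives have a fitted effect of over 65% in size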
Method in brief: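 AC50 values come from Hill modelling of concentration-dependent loss of intracellular ATP, measured by CellTiter-Glo luminescence. Human LYMP2-004 lymphoblastoid cells (2500/well) were exposed to compound for 24 h at 37 C.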

[10] = Cell Viability - LYMP2-011 (AID 969); conditions: LYMP2-011 lymphoblastoid cells viability; series mostly up to 92.2 µM;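 note: 0% = DMSO only and full inhibition = 92 µM tetraoctylammonium bromide; nearly all actives have a fitted effect of over 60% in size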
Method in brief: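 Cytotoxicity qHTS with ATP content as read-out: lymphoblastoid cells (2500/well) exposed to compound for 24 h at 37 C, then luciferase luminescence measured. Concentration-response data fitted with the standard Hill equation to give AC50.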

[11] = Cell Viability - LYMP2-017 (AID 972); conditions: LYMP2-017 lymphoblastoid cell viability; series mostly up to 92.2 µM; note: % is set by controls: 0 for no effect and ±100 for the full control effect; nearly all actives have a fitted effect of over 55% in size
Method in brief: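 CellTiter-Glo luminescence (cellular ATP, 30 min RT) measured cytotoxicity after 24 hr compound treatment at 37 C. Cells were a human lymphoblastoid line, LYMP2-017, plated at 2500/well and incubated 5 hr first; concentration-response fitted with Hill equation for AC50.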

[12] = Cell Viability - LYMP2-007 (AID 979); conditions: LYMP2-007 lymphoblastoid cell viability; series mostly up to 92.2 µM;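 note: cells exposed to compound for 24 h before reading; 0% = DMSO only and the negative end = 92 µM tetraoctylammonium bromide; nearly all actives have a fitted effect of over 60% in size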
Method in brief: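 AC50 values come from Hill-equation fits of luminescent intracellular ATP (CellTiter-Glo, 30 min, room temperature) following 24 h compound exposure at 37 C. Cells: LYMP2-007 lymphoblastoid line, 2500 per well, in complete culture medium.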

[13] = Cell Viability - LYMP2-014 (AID 983); conditions: LYMP2-014 lymphoblastoid cells, viability qHTS; series mostly up to 92.2 µM;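 note: plate controls were DMSO only for no effect and 92 µM tetraoctylammonium bromide for full effect; nearly all actives have a fitted effect of over 50% in size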
Method in brief: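 Intracellular ATP loss, read by luciferase luminescence, measures acute cytotoxicity after 24 h compound exposure of lymphoblastoid LYMP2-014 cells (2500/well, 37 C). Concentration-response data fitted to the Hill equation for AC50.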

[14] = Cell Viability - LYMP2-016 (AID 984); conditions: LYMP2-016 lymphoblastoid cell viability, qHTS; series mostly up to 92.2 µM; note: % is set by controls: 0 for no effect and ±100 for the full control effect; nearly all actives have a fitted effect of over 55% in size
Method in brief: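 Human lymphoblastoid LYMP2-016 cells, 2500 per well, treated with compounds for 24 h at 37 C. Viability read as intracellular ATP by CellTiter-Glo luminescence after 30 min at room temperature; AC50 from Hill fits of concentration-response.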

[15] = Cell Viability - LYMP2-018 (AID 985); conditions: LYMP2-018 lymphoblastoid cells, viability (qHTS); series mostly up to 92.2 µM;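 note: plate controls were DMSO only for no effect and tetraoctylammonium bromide at 92 µM for full effect; nearly all actives have a fitted effect of over 50% in size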
Method in brief: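 Viability read as CellTiter-Glo luminescence (cellular ATP) after 24 hr compound exposure at 37 C of 2500 LYMP2-018 lymphoblastoid cells/well, pre-plated 5 hr. Hill-equation modelling gave AC50.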

[16] = Cell Viability - LYMP2-020 (AID 986); conditions: series mostly up to 92.2 µM;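 note: plate controls were DMSO only for no effect and tetraoctylammonium bromide at 92 µM for full effect; nearly all actives have a fitted effect of over 55% in size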
Method in brief: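 Cytotoxicity in qHTS format: luminescent ATP readout from CellTiter-Glo after 24 h compound exposure at 37 C in complete medium. LYMP2-020 lymphoblastoid cells were seeded at 2500/well; concentration-response data fitted to the Hill equation for AC50.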

[17] = Cell Viability - LYMP2-022 (AID 987); conditions: LYMP2-022 lymphoblastoid cell viability; series mostly up to 92.2 µM;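 note: 0% = DMSO alone and full effect = tetraoctylammonium bromide at 92 µM; nearly all actives have a fitted effect of over 55% in size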
Method in brief: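 Cytotoxicity read as decreased cellular ATP (CellTiter-Glo luminescence, 30 min room temperature) after 24 hours compound exposure of 2500 lymphoblastoid LYMP2-022 cells/well at 37 C. Concentration-response data fitted with standard Hill equation for AC50.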

[18] = Cell Viability - LYMP1-002 - Assay at 24 hr (AID 993); conditions: LYMP1-002 lymphoblastoid cells viability; series mostly up to 92.2 µM; note: % is set by controls: 0 for no effect and ±100 for the full control effect
Method in brief: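 qHTS cytotoxicity at 24 h: CellTiter-Glo ATP luminescence in lymphoblastoid line LYMP1-002 incubated with compound at 37 °C. Concentration-response modeled with the Hill equation for AC50; tetraoctylammonium bromide served as positive control.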

[19] = qHTS assay for environmental chemicals that activate the Aryl hydrocarbon Receptor (AhR) signaling pathway (AID 651777); conditions: 1A2-DRE human hepatoma cells, luciferase, 24 h; activation: hits give high values; note: % of control where 0% means no effect; nearly all actives have a fitted effect of over 15% in size
Method in brief: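 Concentration–response screening used 1,200 1A2-DRE cells per well, 24 hr compound exposure (37 C, 5% CO2), and One-Glo luminescence as the AhR-driven CYP1A2 reporter signal.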

[20] = target: Nuclear receptor subfamily 1 group I member 2 (Rattus norvegicus) (UniProt Q9R1A7); assay: qHTS assay for small molecule activators of the rat pregnane X receptor (rPXR) signaling pathway (AID 651751; call rule not given here; note: 0% is about no effect); conditions: rPXR reporter cells, luciferase (One-Glo), 24 h
Nuclear receptor subfamily 1 group I member 2 (Rattus norvegicus), sequence (Q9R1A7 whole entry, looked up): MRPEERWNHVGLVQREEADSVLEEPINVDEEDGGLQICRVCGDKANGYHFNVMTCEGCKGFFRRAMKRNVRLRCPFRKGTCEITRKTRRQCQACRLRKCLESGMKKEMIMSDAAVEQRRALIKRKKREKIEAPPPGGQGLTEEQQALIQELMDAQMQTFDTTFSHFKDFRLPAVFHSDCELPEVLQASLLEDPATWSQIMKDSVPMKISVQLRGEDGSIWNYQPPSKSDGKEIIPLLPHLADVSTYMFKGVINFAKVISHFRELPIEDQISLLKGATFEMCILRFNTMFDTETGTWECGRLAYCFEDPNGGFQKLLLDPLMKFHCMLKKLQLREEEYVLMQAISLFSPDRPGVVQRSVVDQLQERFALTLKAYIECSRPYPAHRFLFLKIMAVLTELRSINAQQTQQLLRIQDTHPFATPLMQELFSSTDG

Cc1ccc(C(=O)O)cc1[N+](=O)[O-]
inactive: Potency [1] > 92 µM | Potency [2] > 92 µM | Potency [3] | Potency [4] | Potency [5] | Potency [6] | outcome [7] | Potency [8] | Potency [9] | Potency [10] | Potency [11] | Potency [12] | Potency [13] | Potency [14] | Potency [15] | Potency [16] | Potency [17] | Potency [18] | activation [19] -0.0314% | max response [20] 1.55%

c1ccc(COCc2ccccc2)cc1
inactive: Potency [1] > 92 µM | Potency [2] > 92 µM | Potency [3] | Potency [4] | Potency [5] | Potency [6] | outcome [7] | Potency [8] | Potency [9] | Potency [10] | Potency [11] | Potency [12] | Potency [13] | Potency [14] | Potency [15] | Potency [16] | Potency [17] | Potency [18] | activation [19] -0.601% | max response [20] 4.39%

CCCCCCCCC1CO1 (stereo not drawn)
inactive: Potency [1] > 92 µM | Potency [2] > 92 µM | Potency [3] | Potency [4] | Potency [5] | Potency [6] | outcome [7] | Potency [8] | Potency [9] | Potency [10] | Potency [11] | Potency [12] | Potency [13] | Potency [14] | Potency [15] | Potency [16] | Potency [17] | Potency [18] | activation [19] 0.826% | max response [20] -2.96%

Cc1ccc(N)cc1[N+](=O)[O-]
inactive: Potency [1] > 92 µM | Potency [2] > 92 µM | Potency [3] | Potency [4] | Potency [5] | Potency [6] | outcome [7] | Potency [8] | Potency [9] | Potency [10] | Potency [11] | Potency [12] | Potency [13] | Potency [14] | Potency [15] | Potency [16] | Potency [17] | Potency [18] | activation [19] 0.886% | max response [20] -0.278%

Cc1c(N)cccc1Cl
inactive: Potency [1] > 92 µM | Potency [2] > 92 µM | Potency [3] | Potency [4] | Potency [5] | Potency [6] | outcome [7] | Potency [8] | Potency [9] | Potency [10] | Potency [11] | Potency [12] | Potency [13] | Potency [14] | Potency [15] | Potency [16] | Potency [17] | Potency [18] | activation [19] -0.26% | max response [20] 7.66%

O=[N+]([O-])c1ccc(F)cc1F
inactive: Potency [1] > 92 µM | Potency [2] > 92 µM | Potency [3] | Potency [4] | Potency [5] | Potency [6] | outcome [7] | Potency [8] | Potency [9] | Potency [10] | Potency [11] | Potency [12] | Potency [13] | Potency [14] | Potency [15] | Potency [18] | activation [19] 0.688% | max response [20] 0.993%
